Source: PubChem
CFTR F508del cor: F508del CFTR correction, initial screen, CFBE line, single point | activity (quench increase), % at 7.58 µM | CFBE cells, YFP halide quenching; stimulated with forskolin plus potentiator P3; % fluorescence drop versus neutral controls | actives 0.36% (n = 350,000) | AID 720511, 2013;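 active means mean added fluorescence quench of at least 8% versus neutral control, with both replicates also reaching 8%; inconclusive means only one of the mean or replicate conditions met; inactive means mean below 8% and not both replicates reaching 8%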;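 further: cells transiently co-express mutant CFTR-F508del with the halide-sensitive YFP; corrector assay measuring rescue of mutant channel to the surface after 24 h compound exposure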
LGR2 inh: inhibitors of bursicon-induced LGR2 CRE-luciferase signal, primary screen, cell-based, HEK293, CRE-luciferase reporter, bursicon stimulation. Drosophila bursicon receptor LGR2 (rickets). bursicon-stimulated, 4 h. inhibition, % at 9.99 µM. actives 0.35% (n = 380,000). AID 720647, 2013;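 active means drop in luminescence signal, shown as inhibition above about 50% in the replicate tests, limit read from the data, passing the limit was not always enough; inconclusive means probably only some replicates passing the limit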;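 further: agonist challenge used bursicon conditioned medium at about half maximal strength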
EWS-Fli inh: EWS/Fli-driven NR0B1 reporter inhibitors, primary screen, A673 cells, NR0B1 luciferase, luminescence, MLPCN library; actives 0.67% (n = 350,000); AID 651661, 2012; viability-normalised; inhibition, % at 12.6 µM;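 active means mean inhibition of at least 50% after viability correction, with every replicate also passing that limit; inconclusive means mean reaches 50% but only one of two replicates passes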;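 further: firefly luciferase signal divided by Alamar Blue viability fluorescence both relative to DMSO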
RAD52 inh: RAD52 DNA annealing inhibitors, primary screen, biochemical, FRET, single point, set 2 | recombinant RAD52 DNA annealing, FRET fluorescence | inhibition, % at 18.7 µM | actives 0.46% (n = 360,000);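 active means every replicate showing at least 50% inhibition; inconclusive means mean inhibition at least 50% but not in every replicate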
Target sequence (P43351 whole entry, looked up): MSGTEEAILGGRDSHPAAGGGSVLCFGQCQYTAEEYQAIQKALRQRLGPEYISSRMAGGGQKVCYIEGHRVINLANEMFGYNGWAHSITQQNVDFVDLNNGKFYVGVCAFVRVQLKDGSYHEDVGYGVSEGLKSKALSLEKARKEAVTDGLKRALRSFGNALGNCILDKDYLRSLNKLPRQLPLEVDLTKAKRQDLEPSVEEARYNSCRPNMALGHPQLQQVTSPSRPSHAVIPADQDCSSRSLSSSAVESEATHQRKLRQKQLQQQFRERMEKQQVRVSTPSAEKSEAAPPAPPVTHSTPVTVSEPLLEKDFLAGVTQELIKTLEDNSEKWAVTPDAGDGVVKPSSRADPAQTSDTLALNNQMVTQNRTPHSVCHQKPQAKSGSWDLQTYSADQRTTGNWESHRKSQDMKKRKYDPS
INS-1E GSIS act: GLuc luminescence reporter in INS-1E cells, primary screen for activators of glucose-dependent secretion of insulin; INS-1E GLuc reporter insulin secretion, 2-3 h; activation, % at 16.6 µM; actives 0.61% (n = 370,000); AID 743287, 2014;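 active means lowest replicate activation of at least 40%, so every replicate reaches that level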;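 further: 0% = median of neutral control wells and 100% = median of IBMX positive control wells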
RAD54 branch: inhibitors of human RAD54 branch migration, primary screen, biochemical, fluorescence, single point; RAD54 Holliday junction branch migration, FAM/BHQ fluorescence; DNA repair and recombination protein RAD54-like (Homo sapiens), Q92698; AID 602329, 2012; actives 0.14% (n = 360,000); inhibition, % at 10.4 µM;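 active means mean normalized replicate activity at least 40 and at least half of replicates scoring 40 or more; inconclusive means only one of the two criteria met; inactive means mean below 40 and under half of replicates reaching 40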;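 further: 0% = median of neutral control wells and 100% = median of positive control wells; inhibitors cause a drop in the FAM fluorescence signal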
DNA binding: DNA binding of candidate compounds, dose response, artefact control for RAD54 inhibitor project, biochemical, fluorescence polarization, cherry-pick; shares compounds with RAD54 branch; Acridine orange-DNA displacement, 20 min; AC50, µM (highest dose often 35 µM), without a hit: at the highest dose activity change, negative = DNA binding; actives 8% (n = 460);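 active means signal drop giving an AC50 within twice the top valid tested concentration of each sample, actives reach about 35 µM in these data; inactive means activity opposite to expected, plus the rest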;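 further: polarization loss reports compound binding to salmon sperm DNA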
DNA binder FP: DNA-binding compounds via dye displacement, dose response, artefact control for RAD52 inhibitor project, biochemical, fluorescence polarization, cherry-pick; actives 8% (n = 1,000); AC50, µM; Salmon sperm DNA/acridine orange FP displacement; shares compounds with RAD52 inh;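 active means fitted half-maximal concentration for signal loss at or below twice the highest dose tested, in every separate run, actives reach about 64 µM in these data; inconclusive means runs disagree, or flat partial signal loss, or poor fit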
Starred values were filed as active, the others as inactive; i = inactive; ? = inconclusive; / = no result given. Most compounds without a hit are left out; they make up all but 1.8% or so of the library.

SMILES | CFTR F508del cor | LGR2 inh | EWS-Fli inh | RAD52 inh | INS-1E GSIS act | RAD54 branch | DNA binding | others
Cc1ccc(C(=O)c2oc3ccc(Cl)cc3c2NC(=O)CN2CCN(C)CC2)cc1 | -1.5 | -22.1 | 16.6 | 81.9* | 12.0 | 82.5* | 0.6% | DNA binder FP=i
O=C(C[C@@H]1C=C[C@H](NC(=O)Cc2ccccn2)[C@H](CO)O1)NCCCN1CCOCC1 | 4.3 | -1.0 | -16.9 | -3.6 | 8.8 | 0.6 | /
Cc1ccc(C)c(OCC(O)CN2CCC(CN3C(=O)c4cccc5cccc(c45)C3=O)CC2)c1 (stereo not drawn) | / | 18.9 | / | / | -25.1 | / | /
CCOc1cc2[nH]c(=S)n(Cc3ccc(C(=O)NCCCN(CC)CC)cc3)c(=O)c2cc1OCC | -1.3 | -6.3 | 3.5 | 67.4* | -4.0 | 51.1* | -12.6% | DNA binder FP=i
COc1cccc(C2=NN(C(=O)CCCC(=O)O)C(c3cccs3)C2)c1 (stereo not drawn) | 0.0 | -18.6 | -24.1 | -22.3 | 17.3 | -14.2 | /
CCc1ccc2nc3nc(C)cc(C)c3c(N)c2c1 | 0.2 | 16.2 | -22.0 | 82.5* | -5.0 | 87.6* | -25.1% | DNA binder FP=i
CCCN(C)C[C@@H]1OCCCC[C@H](C)Oc2ccc(NC(=O)c3ccccc3)cc2C(=O)N([C@H](C)CO)C[C@@H]1C | 1.8 | -1.9 | 0.9 | 15.7 | -2.5 | 1.5 | /
CCOC(=O)c1c(NC(C)=O)sc2c(O)c(CN3CCN(CC)CC3)ccc12 | / | / | / | / | / | 62.1* | 23.6%
Cc1cc(C)c(S(=O)(=O)N(CC(=O)N2CCOCC2)C2CCCCC2)c(C)c1 | / | / | / | / | / | -2.3 | /
COc1ccccc1C1=NOC(Cn2c(NCCCO)nc3c2c(=O)n(C)c(=O)n3C)C1 (stereo not drawn) | -0.4 | 8.9 | 3.1 | -12.2 | 20.6 | ? | 4.5%
OC(CN1CCCCC1)Cn1c2ccc(Cl)cc2c2cc(Cl)ccc21 (stereo not drawn) | -0.4 | 18.7 | 28.9 | 59.1* | 80.1 | 54.5* | 7.0% | DNA binder FP=i
CCOC(=O)c1c(C)n(-c2ccc(OC)cc2)c2ccc(O)c(CN(C)C)c12 | -1.3 | -2.0 | 8.3 | 43.5 | -15.2 | ? | 10.8%
CCN(CC)CC(O)c1ccc2ccc3ccc(O)cc3c2c1 (stereo not drawn) | 2.7 | -12.4 | 2.3 | 71.6* | -3.0 | 68.2* | -7.5% | DNA binder FP=i
Cc1ccnc(Nc2nc(-c3sc(C)nc3C)cs2)c1 | -2.5 | 77.9* | -30.3 | -15.3 | -10.6 | ? | -4.5%
CN(C)CCCN1C(=O)c2cccc3cccc(c23)C1=O | ? | -3.1 | -15.1 | 58.5* | 5.3 | 102.1* | -18.8% | DNA binder FP=i
Cc1ccc(S(=O)(=O)CCSc2ccc(C(F)(F)F)cn2)cc1 | -2.4 | 9.8 | 13.7 | -16.9 | / | ? | -1.9%
CN(C)CCCNc1c2ccccc2nc2ccccc12 | 18.2* | 91.7* | 47.9 | 86.7* | -25.0 | 99.2* | 7.56µM* | DNA binder FP=9.35µM*
CN(C)CCCNc1nc2cc(-c3ccc(F)cc3)sc2c(=O)n1C | -0.4 | 1.8 | -20.0 | 71.3* | 2.5 | 69.7* | -14.1% | DNA binder FP=i
Cc1ccc(S(=O)(=O)Nc2ccc3c(c2)C(=O)N([C@@H](C)CO)C[C@H](C)[C@@H](CN(C)Cc2ccc(Oc4ccccc4)cc2)O3)cc1 | 4.9 | 17.8 | -2.3 | / | 12.6 | / | /
COc1cccc2c1-c1c(O)cccc1C2=O | 0.6 | 5.7 | -12.6 | -29.1 | 15.5 | ? | -18.7%
CCOC(=O)c1c(C)n(-c2ccc(C)cc2)c2ccc(O)c(CN(C)C)c12 | 0.4 | 6.9 | 6.1 | 42.7 | -9.5 | 36.9 | /
COc1cc(C)c2sc3ccccc3c(=O)c2c1NCCN(C)C | -3.5 | -19.8 | -7.1 | 94.5* | -9.2 | 92.8* | 9.33µM* | DNA binder FP=17.5µM*
CN(C)CCCNc1ncnc2oc(-c3ccccc3)c(-c3ccccc3)c12 | 2.3 | 1.1 | 15.6 | 34.3 | 9.5 | 38.6 | / | DNA binder FP=i
COc1ccc(-c2cn3cc(C(=O)NN)ccc3n2)cc1 | -0.1 | -46.8 | -37.9 | -15.7 | 1.6 | / | /
Cc1ccsc1C(=O)OCc1cc(=O)n2ccsc2n1 | -3.8 | -33.9 | -98.6 | -4.0 | 16.5 | 4.1 | /
